We go through 15 molecules from PubChem BioAssay.

Assay [1] deals with PRMT1 (protein arginine N-methyltransferase 1). Nature of the assay: PRMT1 binders on small-molecule microarrays, primary screen, biochemical, small-molecule microarray, 635 nm fluorescence (AID 1088).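 Further: binding of Prmt1 protein to compounds spotted on small-molecule microarray slides.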 The settings on record: small-molecule microarray binding, higher = more signal.
Assay [2] is described as follows: yeast growth modulation, basal conditions, primary screen, YJM789 clinical isolate, OD600, 24 h (AID 1089).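 Further: growth of clinical yeast isolate S. cerevisiae YJM 789 seeded 1000 cells per well; test concentration not given here.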 As to conditions: S. cerevisiae YJM789 growth, higher = more signal, called active from +8 up or from −8 down.
Assay [3] is described as follows: fission yeast growth modulation, primary screen, strain 972, OD600, 24 h, no modulator (AID 1090).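 Further: basal condition with compound alone and no growth modifier present; test concentration not given here.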 The settings on record: S. pombe 972 growth, higher = more signal, called active from +8 up or from −8 down.
Assay [4] can be described thus: S. cerevisiae growth modulation with rapamycin, primary screen, strain BY4716, OD600, 96 h (AID 1091). Further: test concentration not given here. The settings on record: higher = more signal, called active from +8 up or from −8 down.
In assay [5] the target is Torsin-1A-interacting protein 2 (Homo sapiens) (UniProt Q8NFQ8). The assay can be described thus: LULL1 binders on small-molecule microarray, primary screen, cell lysate, human LULL1 lysate, 635/667 nm fluorescence (AID 1092).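 Further: probe is lysate of COS7 cells overexpressing human LULL1; score merges per-feature 667 nm fluorescence with signal-to-noise.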 As to conditions: hLULL1 lysate binding, 635 nm fluorescence, higher = more signal.
Sequence of Torsin-1A-interacting protein 2 (Homo sapiens) (Q8NFQ8 whole entry, looked up): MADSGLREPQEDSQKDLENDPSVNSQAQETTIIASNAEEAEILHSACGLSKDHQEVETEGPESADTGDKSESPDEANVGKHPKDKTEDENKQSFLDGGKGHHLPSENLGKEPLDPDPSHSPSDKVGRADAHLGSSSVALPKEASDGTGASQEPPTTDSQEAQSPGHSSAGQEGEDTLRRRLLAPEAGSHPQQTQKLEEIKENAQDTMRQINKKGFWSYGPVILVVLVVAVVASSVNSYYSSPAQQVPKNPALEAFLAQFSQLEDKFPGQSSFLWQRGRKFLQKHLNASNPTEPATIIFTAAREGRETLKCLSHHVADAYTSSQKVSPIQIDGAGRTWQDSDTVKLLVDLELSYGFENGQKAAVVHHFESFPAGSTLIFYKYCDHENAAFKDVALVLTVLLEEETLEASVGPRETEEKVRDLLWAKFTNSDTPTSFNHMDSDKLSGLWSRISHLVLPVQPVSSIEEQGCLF
The nature of assay [6]: E. coli growth modulation, two-sided OD650, primary screen, E. coli filamentation project, strain DRC41, 24 h (AID 1093).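 Further: MC1000 strain lacking acrAB efflux and sulA so SOS filamentation is blocked; test concentration not given here.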 The settings on record: OD650, 24 h, higher = more signal, called active from +8 up or from −8 down.
Assay [7] is described as follows: small-molecule microarray binders of probe aLefty2, primary screen, biochemical, biotinylated probe, 635/667 nm fluorescence (AID 1094).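 Further: score merges spot fluorescence near 667 nm with spot signal-to-noise ratio.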 The settings on record: higher = more signal.
The subject of assay [8] is Noggin (protein binding on small-molecule microarray). The assay can be described thus: Noggin binders on small-molecule microarray, primary screen, biochemical, 635/667 nm fluorescence (AID 1095).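 Further: score merges 667 nm feature fluorescence with signal to noise over triplicate slides.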 As to conditions: 635 nm fluorescence, higher = more signal.
The target of assay [9] is Neurogenic locus notch homolog protein 3 (Homo sapiens) (UniProt Q9UM47). Nature of the assay: NOTCH3 binders on small-molecule microarray, primary screen, biochemical, 635/667 nm fluorescence (AID 1096). The settings on record: NOTCH3 binding, 635 nm fluorescence, higher = more signal.
Sequence of Neurogenic locus notch homolog protein 3 (Homo sapiens) (Q9UM47 whole entry, looked up): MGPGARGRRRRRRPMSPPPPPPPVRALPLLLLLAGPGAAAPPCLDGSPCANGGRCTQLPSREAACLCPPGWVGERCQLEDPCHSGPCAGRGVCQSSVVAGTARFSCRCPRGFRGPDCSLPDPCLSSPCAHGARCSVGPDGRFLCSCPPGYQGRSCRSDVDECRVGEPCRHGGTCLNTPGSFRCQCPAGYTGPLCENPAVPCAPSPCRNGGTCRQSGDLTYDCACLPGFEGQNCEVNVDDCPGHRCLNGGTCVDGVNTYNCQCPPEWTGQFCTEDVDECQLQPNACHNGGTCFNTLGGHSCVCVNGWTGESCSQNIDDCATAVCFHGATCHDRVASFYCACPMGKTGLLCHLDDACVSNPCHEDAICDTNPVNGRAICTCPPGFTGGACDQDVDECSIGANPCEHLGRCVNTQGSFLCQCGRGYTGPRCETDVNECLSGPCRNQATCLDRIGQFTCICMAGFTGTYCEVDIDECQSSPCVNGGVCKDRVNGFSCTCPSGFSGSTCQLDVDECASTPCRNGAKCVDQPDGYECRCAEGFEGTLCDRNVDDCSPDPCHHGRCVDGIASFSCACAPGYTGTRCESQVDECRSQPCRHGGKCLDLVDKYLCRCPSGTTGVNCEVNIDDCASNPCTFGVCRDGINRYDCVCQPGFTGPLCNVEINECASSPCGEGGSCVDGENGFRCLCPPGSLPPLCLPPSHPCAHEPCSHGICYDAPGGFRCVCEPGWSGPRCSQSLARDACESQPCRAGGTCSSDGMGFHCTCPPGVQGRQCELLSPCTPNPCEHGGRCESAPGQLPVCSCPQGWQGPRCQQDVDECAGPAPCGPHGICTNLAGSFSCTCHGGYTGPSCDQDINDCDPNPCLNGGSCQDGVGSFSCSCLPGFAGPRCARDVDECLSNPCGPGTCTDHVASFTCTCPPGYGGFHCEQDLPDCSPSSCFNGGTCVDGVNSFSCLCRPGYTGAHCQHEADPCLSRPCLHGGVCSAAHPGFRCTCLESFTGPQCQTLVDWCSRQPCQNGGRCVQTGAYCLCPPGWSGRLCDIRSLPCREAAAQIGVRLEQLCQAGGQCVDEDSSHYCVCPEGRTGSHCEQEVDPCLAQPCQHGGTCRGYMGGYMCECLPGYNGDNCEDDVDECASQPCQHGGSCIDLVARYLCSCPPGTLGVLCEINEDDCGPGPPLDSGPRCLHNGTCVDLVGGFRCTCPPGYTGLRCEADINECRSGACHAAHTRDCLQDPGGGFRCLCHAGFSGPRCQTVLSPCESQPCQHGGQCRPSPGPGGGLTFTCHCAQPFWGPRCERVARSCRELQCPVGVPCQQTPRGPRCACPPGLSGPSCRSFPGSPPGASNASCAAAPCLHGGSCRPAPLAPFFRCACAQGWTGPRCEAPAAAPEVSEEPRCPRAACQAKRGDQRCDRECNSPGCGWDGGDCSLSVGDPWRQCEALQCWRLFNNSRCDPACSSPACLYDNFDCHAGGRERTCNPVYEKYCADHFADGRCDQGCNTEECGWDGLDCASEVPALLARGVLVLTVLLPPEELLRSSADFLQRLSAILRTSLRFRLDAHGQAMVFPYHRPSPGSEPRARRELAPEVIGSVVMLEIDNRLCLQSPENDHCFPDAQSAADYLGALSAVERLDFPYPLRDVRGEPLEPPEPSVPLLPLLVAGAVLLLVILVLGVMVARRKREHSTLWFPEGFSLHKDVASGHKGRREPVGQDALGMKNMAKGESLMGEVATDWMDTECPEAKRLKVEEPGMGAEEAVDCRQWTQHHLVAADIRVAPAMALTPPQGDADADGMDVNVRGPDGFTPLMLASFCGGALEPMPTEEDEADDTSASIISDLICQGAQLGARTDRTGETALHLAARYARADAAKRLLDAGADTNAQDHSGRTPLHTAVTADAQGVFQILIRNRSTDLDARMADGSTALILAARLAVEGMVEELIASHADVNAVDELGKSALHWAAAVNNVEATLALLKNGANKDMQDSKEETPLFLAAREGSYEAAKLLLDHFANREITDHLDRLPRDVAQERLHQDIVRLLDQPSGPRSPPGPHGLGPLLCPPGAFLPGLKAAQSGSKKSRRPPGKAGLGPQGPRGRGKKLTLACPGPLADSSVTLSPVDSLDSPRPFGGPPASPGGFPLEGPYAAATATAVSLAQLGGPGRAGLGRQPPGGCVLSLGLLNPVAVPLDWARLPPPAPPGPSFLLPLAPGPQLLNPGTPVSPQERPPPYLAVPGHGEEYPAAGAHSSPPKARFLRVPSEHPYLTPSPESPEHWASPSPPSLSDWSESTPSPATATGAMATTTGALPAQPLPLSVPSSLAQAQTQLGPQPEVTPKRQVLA
Assay [10] can be described thus: small-molecule microarray binders of probe aEGFR, primary screen, biochemical, biotinylated probe, 635/667 nm fluorescence (AID 1097).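 Further: probe is a biotinylated anti-EGFR antibody binding compounds printed on slides; score combines fluorescence near 667 nm and signal to noise of each spot.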 The settings on record: higher = more signal.

The source made the active and inactive calls.

Regarding `COc1ccc([C@H]2OC[C@@H]3CCC(=O)N32)cc1`, the composite z-score in assay [1] is -0.136; in [5], 0.399; in assay [7] it was -0.0699; in assay [8] it was 0.397; in [9], 1.01; in assay [10] it was 0.0826. The z-score in [2] is -0.481 (inactive); in [3], -0.809 (inactive); in [4] it was 0.981 (inactive); in [6], -0.013 (inactive).
In the case of `O=C1C2C=CC(C(O)c3ccc4c(c3)OCO4)N(Nc3ccc([N+](=O)[O-])cc3)C2C(=O)N1c1ccccc1` (stereo not given), the composite z-score in assay [1] was 0.66; in assay [5], 1.97; in assay [7], -0.222; in [8], -0.0077; in assay [9], 0.777; in [10], 0.006. Moreover, the z-score is -0.664 (inactive) in assay [2], 0.484 (inactive) in [3], 1.36 (inactive) in assay [4] and -0.245 (inactive) in assay [6].
`COc1ccc([C@H]2C[C@H]3C(I)=C[C@@H]2C(=O)[C@]32CO2)cc1`: the composite z-score in assay [1] was -0.639; in [5], -0.83; in [7], -0.161; in assay [8] it was 0.387; in [9], 0.816; in assay [10], -0.135. Besides, the z-score is -1.61 (inactive) in assay [2], -15.3 (active) in assay [3], -1.79 (inactive) in assay [4] and 1.6 (inactive) in assay [6].
With `CCN(CC)c1ccc(N2CC=CC34O[C@@H]5/C=C\CCC(C)OC(=O)C5[C@H]3C(=O)N(CCCCCO)[C@@H]4C2=O)cc1` (stereo not given in full), the composite z-score in [1] was -0.895; in assay [5] it was -1.3; in [7], -0.283; in [8], -0.663; in assay [9], -0.134; in [10], -0.238. For the same molecule, the z-score is 0.026 (inactive) in assay [2], -1.42 (inactive) in [3], -0.399 (inactive) in assay [4] and -0.374 (inactive) in assay [6].
On to `C[N+](C)(C)CCCC[C@@H]1NC(=O)[C@@H]2C[C@H](C(=O)NCCCCCCNC(=O)CS)[C@H](c3ccc(O)cc3)N2C1=O`, for which the composite z-score in assay [1] is 0.567; in assay [5] it was 0.479; in assay [7], -0.115; in [8] it was -0.533; in assay [9], -0.627; in assay [10], -0.225. In addition, the z-score was 0.562 (inactive) in assay [2], -0.0042 (inactive) in assay [3], 0.525 (inactive) in [4] and -0.0327 (inactive) in assay [6].
With `C=CCNC(=O)[C@@H]1[C@H]2C(=O)O[C@H](c3ccccc3)[C@H](c3ccccc3)N2[C@H](c2ccc(OCCO)cc2)[C@@]12C(=O)N(C(=O)OCCOC)c1ccc(C#CCNC(N)=O)cc12`, the composite z-score in assay [1] is 1.4; in assay [5], 1.61; in assay [7] it was 0.0565; in [8], 0.954; in assay [9], 1.13; in assay [10], -0.0069. Further, the z-score in assay [2] is 2.15 (inactive); in [3], -0.221 (inactive); in assay [4] it was 3.97 (inactive); in assay [6], 1.98 (inactive).
Take `COC(=O)[C@@]1(Cc2ccc(OC)cc2)[C@H]2c3cc(C(=O)N4CCCC4)n(Cc4nc5ccccc5[nH]4)c3C[C@H]2CN1C(=O)c1ccccc1`: the composite z-score is 0.661 in assay [1]; 3.73 in assay [5]; 0.759 in [7]; -0.214 in [8]; 1.05 in [9]; 0.225 in [10]. Besides, the z-score in assay [2] was -0.0237 (inactive); in [3], 0.955 (inactive); in [4], 2.07 (inactive); in assay [6], 0.138 (inactive).
Regarding `O=C1O[C@@H](c2ccccc2)[C@@H](c2ccccc2)N2[C@@H](c3ccccc3OCCO)[C@]3(C(=O)Nc4ccccc43)[C@@H](C(=O)O)[C@H]12`, the composite z-score in assay [1] is 1.02; in [5], 3.02; in [7] it was -0.175; in assay [8], -0.314; in assay [9] it was 0.406; in assay [10] it was -0.185. Further, the z-score in assay [2] was 0.232 (inactive); in assay [3], -1.1 (inactive); in assay [4], -1.17 (inactive); in assay [6] it was -0.413 (inactive).
With `O=C(O)[C@H](Cc1ccccc1)n1cc(-c2ccccc2)nn1`, the composite z-score in assay [1] was 0.112; in assay [5], 1.03; in [7], -0.0592; in assay [8], 0.197; in assay [9] it was 0.185; in assay [10], 0.119. In addition, the z-score in [2] was 0.306 (inactive); in assay [3], 0.865 (inactive); in assay [4], 0.173 (inactive); in assay [6], -0.741 (inactive).
With `COc1cc(CO)cc(I)c1O[C@H]1C=C(C(=O)NCCO)C[C@@H](N(C(=O)c2cc3ccccc3oc2=O)C2CCCCCC2)[C@@H]1O`, the composite z-score in assay [1] is -0.446; in [5], -0.188; in assay [7], -0.198; in assay [8] it was 0.437; in [9], 0.383; in assay [10] it was -0.207. Besides, the z-score in [2] is -0.13 (inactive); in assay [3], -1.59 (inactive); in assay [4], -1.26 (inactive); in assay [6], 1.86 (inactive).
In the case of `C#CCNCc1ccccc1`, the composite z-score was -0.0993 in assay [1]; -0.0541 in assay [5]; -0.161 in assay [7]; 0.235 in [8]; 0.527 in assay [9]; -0.0435 in assay [10]. The z-score was -0.514 (inactive) in [2], -0.749 (inactive) in assay [3], -0.157 (inactive) in assay [4] and -0.276 (inactive) in assay [6].
Take `CCOC(=O)C[C@H]1[C@H](OC(=O)c2ccc(-c3ccccc3)cc2)[C@@H](NC(=O)c2ccccc2)c2cc(OCCCO)ccc2N1C(=O)Cc1ccc(OC)cc1`: the composite z-score in assay [1] was -0.719; in [5], 0.734; in assay [7], -0.192; in assay [8] it was 0.23; in [9], -0.712; in assay [10], -0.21. The z-score in assay [2] was 0.883 (inactive); in [3] it was -0.414 (inactive); in assay [4], 1.45 (inactive); in [6], 0.258 (inactive).
On to `CS(=O)(=O)CCOC(=O)C1=CC(CCCO)=CC(c2ccc(CN3CCCC3)cc2)N(Cc2cccc(OC(F)(F)F)c2)C=C1C(=O)OCCS(C)(=O)=O` (stereo not given), for which the composite z-score was 1.57 in [1]; 2.62 in assay [5]; 0.336 in assay [7]; 0.738 in [8]; 1.13 in [9]; 0.172 in assay [10]. The z-score in [2] is 0.441 (inactive); in [3] it was -12.9 (active); in assay [4], -0.805 (inactive); in [6] it was -1.05 (inactive).
As for `COc1ccc([Si](C)(C)[C@@H]2[C@@H](CC(=O)N3CCC[C@H]3CO)O[C@]3(C(=O)N(Cc4cccc(I)c4)c4ccccc43)[C@H]2C)cc1`, the composite z-score was 1.53 in assay [1]; 0.175 in assay [5]; 0.0678 in assay [7]; 1.62 in assay [8]; 1.08 in [9]; 0.0807 in [10]. The z-score in assay [2] is -1.23 (inactive); in assay [3] it was 0.0115 (inactive); in [4] it was 1.14 (inactive); in assay [6] it was 0.25 (inactive).
As to `CC(C)NC(=O)[C@@]1(Cc2ccccc2I)c2ccccc2C(=O)N(Cc2ccccc2Cl)[C@H]1c1ccc(CO)cc1`, the composite z-score in assay [1] was 1.51; in assay [5] it was 2.59; in [7] it was -0.0441; in assay [8], 0.607; in assay [9], 1.08; in [10], -0.0181. Also, the z-score in assay [2] is 1.14 (inactive); in assay [3] it was -0.199 (inactive); in [4], 1.39 (inactive); in assay [6] it was -0.406 (inactive).
